The source of these data is PubChem BioAssay.

Active and inactive are the calls of the source.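 How the source made its calls, unless noted: active means visual image review flags a hit and inhibition of aggregation exceeds 20%; inconclusive means visual hit but inhibition at or below 20%; inactive means no hit on visual image review.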

A short description of test [1]: inhibitors of TNFa-induced NFkB p65 translocation, primary screen, imaging, HUVEC, MLSMR starter and 10KST1 sets (AID 438;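 active means inhibition above 20% together with a positive visual image hit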;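 further: compound added about 3h40 before a 20 min TNFalpha stimulation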;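 on inhibition: signal is the nuclear over cytoplasmic p65 intensity ratio per well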). The settings on record: HUVEC TNFa-induced p65 nuclear translocation; cell count: measured here: nuclei count (cytotoxicity indicator), at 2.08 µM; inhibition: at 2 µM, stronger effect = higher value, 0% TNFa-plus-vehicle, 100% no-TNFa wells.
Test [2] is described as follows: inhibitors of mutant huntingtin aggregation, primary screen, imaging, exon1htt(103Q)mCFP cells, high-content imaging (AID 483).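 Further: compound exposure lasted 3 days before fixation.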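 On nuclei count: percent of the per-plate median nuclei count of sample wells.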 The settings on record: exon1htt(103Q)mCFP cell line, aggregate imaging, at 2 µM; inhibition of aggregation: stronger effect = higher value; nuclei count: measured here: cell count, toxicity.
The nature of test [3]: inhibitors of E-selectin induction by TNFa, primary screen, imaging, HUVEC, immunofluorescence, MLSMR starter and 10KST1 sets (AID 487;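 active means visually confirmed hit in the image check and inhibition above 20%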;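 on inhibition: signal is fraction of cell area covered by stained E-selectin grains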;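 on nuclei count: 100% = median nuclei count of all wells on the same plate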). The settings on record: HUVEC TNFalpha-induced E-selectin immunofluorescence imaging, at 2 µM; inhibition: stronger effect = higher value; nuclei count: measured here: cell number, toxicity.
Test [4] deals with Voltage-gated potassium channel subunit beta-2 (Rattus norvegicus) (UniProt P62483). The test is described as follows: KvBeta enzyme negative modulators, primary screen, biochemical, NADPH fluorescence (AID 622;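 active means fluorescence slope higher than the sample average by over 3 SD, cut at about -0.22 in these data, passing the limit was not always enough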;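 further: slope of raw intensity against log time taken from 70 to 1610 s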). The settings on record: recombinant KvBeta, 4-cyanobenzaldehyde reduction, at 10 µM, stronger effect = higher value.
Voltage-gated potassium channel subunit beta-2 (Rattus norvegicus), sequence (P62483 whole entry, looked up): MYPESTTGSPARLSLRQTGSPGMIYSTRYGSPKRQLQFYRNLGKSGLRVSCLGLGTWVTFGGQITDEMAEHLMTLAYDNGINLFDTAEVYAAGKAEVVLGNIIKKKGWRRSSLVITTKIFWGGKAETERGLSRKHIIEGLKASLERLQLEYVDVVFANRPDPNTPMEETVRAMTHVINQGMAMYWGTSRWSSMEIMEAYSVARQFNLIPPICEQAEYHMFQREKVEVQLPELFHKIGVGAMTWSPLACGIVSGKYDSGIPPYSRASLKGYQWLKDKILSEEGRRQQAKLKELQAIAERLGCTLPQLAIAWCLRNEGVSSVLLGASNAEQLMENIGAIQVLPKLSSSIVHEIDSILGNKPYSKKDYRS
Test [5] has the same target. The test is described as follows: KvBeta positive modulators, primary screen, biochemical, NADPH fluorescence (AID 623;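 active means NADPH fluorescence slope more negative than the mean of all samples by about 3 SD, 99.7% confidence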;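 further: fluorescence intensity change per second fitted from 20 to 320 s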). The settings on record: Recombinant KvBeta, NADPH fluorescence decrease slope, 10 min; at 10 µM; stronger effect = lower value.
The target of test [6] is Alpha-2C adrenergic receptor (Homo sapiens) (UniProt P18825). Description: modulators of alpha2C/GIRK thallium flux, primary screen, cell-based, HEK293 alpha2C/GIRK1/2 (AID 624;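 active means fluorescence slope after compound addition differing from the mean of all screened samples at 99.7% confidence, in either direction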;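 further: slope of fluorescence ratio to pre-addition baseline per second over 15 to 24 s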). The settings on record: thallium flux BTC fluorescence, at 10 µM, actives lie on both sides.
Alpha-2C adrenergic receptor (Homo sapiens), sequence (P18825 whole entry, looked up): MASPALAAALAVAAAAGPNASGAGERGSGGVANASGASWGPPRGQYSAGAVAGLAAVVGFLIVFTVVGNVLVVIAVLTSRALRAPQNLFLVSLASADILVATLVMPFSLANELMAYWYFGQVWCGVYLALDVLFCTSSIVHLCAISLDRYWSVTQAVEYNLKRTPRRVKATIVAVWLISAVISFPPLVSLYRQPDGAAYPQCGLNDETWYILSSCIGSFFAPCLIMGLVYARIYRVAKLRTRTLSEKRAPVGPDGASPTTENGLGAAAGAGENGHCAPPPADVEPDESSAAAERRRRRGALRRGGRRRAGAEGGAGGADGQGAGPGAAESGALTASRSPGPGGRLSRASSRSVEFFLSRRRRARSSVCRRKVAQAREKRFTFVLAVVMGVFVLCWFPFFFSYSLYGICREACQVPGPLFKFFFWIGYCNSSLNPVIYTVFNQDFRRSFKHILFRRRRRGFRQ
A short description of test [7]: inhibitors of Sendai virus-induced IRF3 signaling, primary screen, TLR/RLR signaling modifier project, cell-based, Sendai virus stimulus, luciferase, 10K MLSCN set (AID 602276;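 active means inhibition at or above 50% at 10 µM; inactive means inhibition below 50%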;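 further: firefly luciferase from ISG56 promoter only with Renilla not read in this screen; 0% = Sendai virus plus DMSO and 100% = medium plus DMSO without virus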). The settings on record: HEK293 RL24 IRF3 luciferase reporter, at 10 µM, stronger effect = higher value. (A reporter such as luciferase makes a cellular process visible.)
A short description of test [8]: inhibitors of poly I:C-induced TLR3 signaling, primary screen, cell-based, poly I:C stimulus, luciferase, 10K MLSCN set (AID 602277;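 active means inhibition of the reporter signal at or above 50%; inactive means inhibition below 50%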). The settings on record: HEK293-TLR3 RL24 IRF3 luciferase reporter, at 10 µM, stronger effect = higher value.

As for `Cc1ccccc1Cn1c(=O)c2c(nc3n2CCCN3Cc2ccccc2)n(C)c1=O`, the cell count in test [1] is 348. In addition, the inhibition (in general, the drop in the measured response relative to a control, in per cent) is 7.4% (inactive) in test [1], -25.1% (inactive) in test [3], 22.9% (inactive) in test [7] and 19.5% (inactive) in test [8]. Also, the inhibition of aggregation in test [2] is 7.4% (inactive). The nuclei count in test [2] came out at 97.8%; in test [3] it was 120%. Moreover, the fluorescence slope in test [4] was -0.478 (inactive). Moreover, the NADPH fluorescence slope in test [5] was -7.4e-06 (inactive). The slope in test [6] was 0.00418 (inactive).

For the compound `COc1ccc(-c2c(=O)n(OCc3ccccn3)c3ccccc3[n+]2[O-])cc1OC`, the cell count in test [1] is 398. Besides, the inhibition in test [1] was 3.3% (inactive); in test [3], -22.9% (inactive); in test [7], -2.61% (inactive); in test [8], -16.8% (inactive). For the same compound, the inhibition of aggregation in test [2] was -10.4% (inactive). Also, the nuclei count in test [2] came out at 104%; in test [3] it was 110%. The fluorescence slope in test [4] was -0.385 (inactive). Also, in test [5], the NADPH fluorescence slope is -3.7e-09 (inactive). Besides, the slope in test [6] was 0.00593 (inactive).

As for `O=C(COC(=O)c1cnccn1)Nc1ccc2c(c1)OCO2`, the cell count in test [1] is 589. Moreover, the inhibition is 7.8% (inactive) in test [1], -56.6% (inactive) in test [3], 5.28% (inactive) in test [7] and 21.1% (inactive) in test [8]. For the same compound, the inhibition of aggregation in test [2] is -8% (inactive). The nuclei count in test [2] stood at 103%; in test [3], 105%. Besides, the fluorescence slope in test [4] is -0.484 (inactive). Also, in test [5], the NADPH fluorescence slope is -2.2e-05 (inactive). Moreover, the slope in test [6] was 0.00566 (inactive).

`Cc1c(C#N)c(N)c(C(=O)c2ccccc2)n1Cc1ccccc1`: the cell count in test [1] worked out at 375. The inhibition is 0% (inactive) in test [1], -38% (inactive) in test [3], -20.6% (inactive) in test [7] and 0.155% (inactive) in test [8]. In addition, the inhibition of aggregation in test [2] was 15.4% (inactive). Further, the nuclei count in test [2] came out at 100%; in test [3], 117%. Besides, the fluorescence slope in test [4] was -0.512 (inactive). For the same compound, the NADPH fluorescence slope in test [5] was -1.4e-05 (inactive). Also, in test [6], the slope is 0.0107 (inactive).

Turning to `CCSc1nnc(-c2ccc(OC)cc2)o1`, the cell count in test [1] came out at 651. The inhibition in test [1] is 11.1% (inactive); in test [3] it was 61.5% (inactive); in test [7], -34% (inactive); in test [8], -118% (inactive). Besides, in test [2], the inhibition of aggregation was 0% (inactive). For the same compound, the nuclei count in test [2] was determined as 99.1%; in test [3] it was 106%. Moreover, the fluorescence slope in test [4] is -0.242 (inactive). In addition, the NADPH fluorescence slope in test [5] was -1.2e-05 (inactive). Further, the slope in test [6] is 0.00568 (inactive).

Consider `CN(C)S(=O)(=O)N1CCN(S(=O)(=O)c2ccc(F)cc2)CC1`, for which, in test [1], the cell count stood at 787. In addition, the inhibition in test [1] is 3.6% (inactive); in test [3] it was -118% (inactive); in test [7], -20.1% (inactive); in test [8], -21% (inactive). For the same compound, the inhibition of aggregation in test [2] was -7% (inactive). The nuclei count turned out to be 103% in test [2] and 141% in test [3]. In addition, the fluorescence slope in test [4] was -0.436 (inactive). Also, the NADPH fluorescence slope in test [5] is -9.3e-07 (inactive). Moreover, the slope in test [6] was 0.00495 (inactive).

Take `CN1CCN(c2nc3c(c(=O)[nH]c(=O)n3C)n2CCOc2ccccc2)CC1`: the cell count in test [1] is 311. Further, the inhibition was 6.2% (inactive) in test [1], -45.8% (inactive) in test [3], 3.18% (inactive) in test [7] and 27.3% (inactive) in test [8]. Further, the inhibition of aggregation in test [2] is 0.9% (inactive). The figures for the nuclei count in test [2] and in test [3] were 108% and 116%, respectively. The fluorescence slope in test [4] was -0.489 (inactive). Moreover, in test [5], the NADPH fluorescence slope is -4.3e-05 (inactive). Also, in test [6], the slope is 0.00596 (inactive).

`Cc1ccc(S(=O)(=O)NCCNC(=O)C2CCCNC2=O)cc1` (centres undefined): the cell count in test [1] was found to be 440. The inhibition was -0.4% (inactive) in test [1], -14.7% (inactive) in test [3], 16.4% (inactive) in test [7] and 12.2% (inactive) in test [8]. Further, the inhibition of aggregation in test [2] is -9.8% (inactive). In addition, the nuclei count turned out to be 97.5% in test [2] and 121% in test [3]. For the same compound, the fluorescence slope in test [4] is -0.584 (inactive). Besides, in test [5], the NADPH fluorescence slope is -7e-05 (inactive). In test [6], the slope was 0.00341 (inactive).

For `CCOc1ccccc1N1C(=O)c2ccc(C(=O)Nc3cccnc3)cc2C1=O`, the cell count in test [1] came out at 594. For the same compound, the inhibition is 0.8% (inactive) in test [1], -38.7% (inactive) in test [3], 11.8% (inactive) in test [7] and 21% (inactive) in test [8]. In test [2], the inhibition of aggregation is 1.8% (inactive). The nuclei count in test [2] amounted to 105%; in test [3], 109%. For the same compound, the fluorescence slope in test [4] is -0.482 (inactive). In test [5], the NADPH fluorescence slope is 1.2e-05 (inactive). Moreover, the slope in test [6] is 0.00693 (inactive).

For `Cc1[nH]c(=O)[nH]c(=O)c1S(=O)(=O)N1CCCC(C(=O)NCc2ccco2)C1` (centres undefined), the cell count in test [1] came out at 377. The inhibition in test [1] is -2.8% (inactive); in test [3], -48.3% (inactive); in test [7] it was -2.81% (inactive); in test [8], 24.8% (inactive). Moreover, the inhibition of aggregation in test [2] is -4.9% (inactive). The nuclei count in test [2] worked out at 104%; in test [3], 106%. In addition, the fluorescence slope in test [4] was -0.402 (inactive). Further, in test [5], the NADPH fluorescence slope is -2.3e-05 (inactive). Moreover, the slope in test [6] was 0.00332 (inactive).

With `Cc1cc(OCC(=O)N2CCOCC2)cc2oc(=O)c3ccccc3c12`, the cell count in test [1] was found to be 352. Moreover, the inhibition in test [1] was 6.7% (inactive); in test [3], 3.4% (inactive); in test [7] it was -4.13% (inactive); in test [8], -8.03% (inactive). For the same compound, the inhibition of aggregation in test [2] is -9.5% (inactive). In addition, the nuclei count in test [2] was found to be 90.7%; in test [3], 124%. In addition, the fluorescence slope in test [4] is -0.329 (inactive). In addition, the NADPH fluorescence slope in test [5] was 2.7e-05 (inactive). In addition, the slope in test [6] was 0.00625 (inactive).

Regarding `CCCS(=O)(=O)C(=C1Nc2ccccc2N1)S(=O)(=O)CCC`, in test [1], the cell count amounted to 543. Moreover, the inhibition is -7% (inactive) in test [1], 0.5% (inactive) in test [3], 12.1% (inactive) in test [7] and 15.8% (inactive) in test [8]. Besides, the inhibition of aggregation in test [2] was -18.7% (inactive). Moreover, the nuclei count was 119% in test [2] and 75.9% in test [3]. Further, in test [4], the fluorescence slope is -0.63 (inactive). For the same compound, the NADPH fluorescence slope in test [5] was -4.3e-05 (inactive). Also, the slope in test [6] is 0.00495 (inactive).

As to `Cc1cc(C(=O)Nc2ccc(S(=O)(=O)Nc3onc(C)c3C)cc2)cs1`, the cell count in test [1] worked out at 608. Further, the inhibition in test [1] is -3% (inactive); in test [3], -17.7% (inactive); in test [7], 5.43% (inactive); in test [8] it was 8.03% (inactive). Besides, the inhibition of aggregation in test [2] is 15.4% (inactive). In addition, the nuclei count in test [2] was 94.1%; in test [3], 105%. Moreover, the fluorescence slope in test [4] was -0.361 (inactive). Moreover, the NADPH fluorescence slope in test [5] was -5e-05 (inactive). Besides, the slope in test [6] was 0.00493 (inactive).

`CCCCSc1nc(CCC)cc(=O)[nH]1`: in test [1], the cell count is 383. In addition, the inhibition in test [1] is -0.3% (inactive); in test [3], 3.8% (inactive); in test [7] it was 5.02% (inactive); in test [8], 2.79% (inactive). In addition, the inhibition of aggregation in test [2] was -4% (inactive). The nuclei count was determined as 98.2% in test [2] and 116% in test [3]. For the same compound, in test [4], the fluorescence slope was -0.34 (inactive). Moreover, the NADPH fluorescence slope in test [5] was 5.5e-06 (inactive). Further, the slope in test [6] is 0.00636 (inactive).
